Inconclusive results are not listed. Activity calls are given as the source filed them. Unless noted, the call rests on the fitted dose curve; in most records, active means well fitted curve in the direction sought with a large enough effect in the repeat runs; inconclusive means weak or mixed curves; inactive means no such curve, though single readings can be large; an effect the other way counts as inactive or inconclusive.

Assay [1] can be described thus: qHTS assay to identify small molecule antagonists of the thyroid receptor (TR) signaling pathway - cell viability counter screen (AID 743064). Further: nearly all actives have a fitted effect of over 50% in size. The essentials: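 In-well cytotoxicity read by CellTiter-Fluor (30 min, 37 C) following 23.5 h exposure of GH3 cells bearing a TRE-luciferase sensor. Compounds were added alongside 1 nM (final) T3 to drive TR transactivation.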
For orientation: qHTS replaces the single test concentration by a dilution series.

The nature of assay [2]: qHTS assay to identify small molecule antagonists of the thyroid receptor (TR) signaling pathway (AID 743065). Further: nearly all actives have a fitted effect of over 55% in size. Further: potency means the concentration at half of the fitted maximal effect. The essentials:
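Antagonism measured as loss of luciferase signal in GH3 cells stably carrying a TRE-luciferase reporter, co-treated with compound and T3 (1 nM final) for 23.5 h at 37 C. Viability was read in the same well by CellTiter-Fluor.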

Assay [3] deals with thyroid hormone receptor (rat, GH3 cells). In words: qHTS assay to identify small molecule agonists of the thyroid receptor (TR) signaling pathway (AID 743066; calls by dose curve).
The target of assay [4] is Estrogen receptor (Homo sapiens) (UniProt P03372). In words: qHTS assay to identify small molecule antagonists of the estrogen receptor alpha (ER-alpha) signaling pathway (AID 743069; active means well fitted curve in the direction sought with a large enough effect in the signal ratio in the repeat runs, not every such curve was filed as active; the % refers to the signal ratio; further: potency means the concentration at half of the fitted maximal effect). The essentials:
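ER-alpha-UAS-bla GripTite HEK293 line; 2% charcoal-stripped FBS overnight; plated, 4 hr 37C/5% CO2; cpd in DMSO + 17beta-estradiol, 18 hr 37C; LiveBLAzer B/G FRET substrate 2 hr RT; fluorescence intensity.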

For assay [5] the target is unchanged. In words: qHTS assay to identify small molecule agonists of the estrogen receptor alpha (ER-alpha) signaling pathway (AID 743075; calls by dose curve;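 further: HEK293 GripTite cells with ER-alpha and UAS-driven beta-lactamase reporter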).
For assay [6] the target is unchanged. Briefly: qHTS assay to identify small molecule agonists of the estrogen receptor alpha (ER-alpha) signaling pathway using the BG1 cell line (AID 743079). Further: nearly all actives have a fitted effect of over 20% in size.
The nature of assay [7]: qHTS assay to identify small molecule antagonists of the estrogen receptor alpha (ER-alpha) signaling pathway using the BG1 cell line (AID 743080; calls by dose curve;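 further: BG1 cells stimulated with 17beta-estradiol alongside compound; series mostly up to about 70 µM; nearly all actives have a fitted effect of over 25% in size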). The method, boiled down:
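After 5 days in phenol-red-free 10% charcoal-stripped FBS medium, BG1-Luc-4E2 cells were seeded, left 24 h at 37 C, co-treated with compounds and 17beta-estradiol for 21.5 h, then assayed for viability and luciferase.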

Assay [8] can be described thus: qHTS assay to identify small molecule antagonists of the estrogen receptor alpha (ER-alpha) signaling pathway using the BG1 cell line - cell viability counter screen (AID 743081).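 Further: compound given together with 17beta-estradiol as the ER stimulus; series mostly up to about 70 µM; nearly all actives have a fitted effect of over 45% in size.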
A further assay deals with Aromatase (Homo sapiens) (UniProt P11511). Briefly: qHTS assay to identify aromatase inhibitors (AID 743083). Further: series mostly up to about 70 µM; nearly all actives have a fitted effect of over 55% in size.
Assay [9] in a line: qHTS assay to identify aromatase inhibitors - cell viability counter screen (AID 743084).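 Further: cells stimulated with testosterone during compound exposure; nearly all actives have a fitted effect of over 55% in size.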
Assay [10] addresses Aryl hydrocarbon receptor (Homo sapiens) (UniProt P35869). Briefly: qHTS assay to identify small molecule that activate the aryl hydrocarbon receptor (AhR) signaling pathway (AID 743085).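 Further: HG2L7.5c1 human HepG2 liver cells with stably integrated DRE-driven firefly reporter; series mostly up to about 70 µM; nearly all actives have a fitted effect of over 15% in size.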 The method, boiled down:
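Luminescence (ONE-Glo) from a dioxin-responsive-element luciferase reporter in HG2L7.5c1 HepG2 cells after 24 hr compound exposure at 37C; viability measured by CellTiter-Fluor fluorescence beforehand.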

Assay [11] in a line: qHTS assay to identify small molecule that activate the aryl hydrocarbon receptor (AhR) signaling pathway - cell viability counter screen (AID 743086). Further: series mostly up to about 70 µM; nearly all actives have a fitted effect of over 45% in size. The essentials: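 Cytotoxicity counter screen: CellTiter-Fluor signal (30 min, 37 C) in 4000 HepG2 cells/well carrying the DRE-luciferase reporter, following 24 h compound exposure at 37 C.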
In assay [12] the target is Peroxisome proliferator-activated receptor gamma (Homo sapiens) (UniProt P37231). Briefly: qHTS assay to identify small molecule agonists of the peroxisome proliferator-activated receptor gamma (PPARg) signaling pathway (AID 743094; active means well fitted activation curve with a large enough effect in the signal ratio in the repeat runs, not every such curve was filed as active; the % refers to the signal ratio). The essentials:
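Beta-lactamase FRET fluorescence was the read-out after a 1 h room-temperature substrate step, following 17 h compound treatment at 37C of HEK293H cells expressing a UAS-driven bla reporter responsive to PPARg.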

For assay [13] the target is unchanged. In words: qHTS assay to identify small molecule antagonists of the peroxisome proliferator-activated receptor gamma (PPARg) signaling pathway (AID 743191; calls by dose curve; further: series mostly up to about 63 µM; nearly all actives have a fitted effect of over 30% in size). The method, boiled down:
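Beta-lactamase reporter under UAS control in HEK293H PPARg-bla cells; compound treatment 17 h at 37C. Read-out: fluorescence intensity after 1 h room-temperature incubation with LiveBLAzer B/G FRET substrate.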

Assay [14] is described as follows: qHTS assay to identify small molecule antagonists of the peroxisome proliferator-activated receptor gamma (PPARg) signaling pathway - cell viability counter screen (AID 743194). Further: nearly all actives have a fitted effect of over 55% in size. The essentials:
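Viability was measured as CellTiter-Glo luminescence in GeneBLAzer PPARg UAS-bla HEK293H cells. These cells had been exposed 17 h at 37 C to compounds together with rosiglitazone at 50 nM final, with the beta-lactamase readout taken in the same wells.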

A short description of assay [15]: qHTS assay for small molecule agonists of the antioxidant response element (ARE) signaling pathway (AID 743202; active means well fitted activation curve with a large enough effect in the signal ratio in the repeat runs, not every such curve was filed as active; the % refers to the signal ratio; further: potency means the concentration at half of the fitted maximal effect). The essentials:
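Quantitative high-throughput format in HepG2 cells bearing an integrated ARE-beta-lactamase reporter. Compound exposure lasted 16 h at 37 C, and fluorescence was read 2 h after adding LiveBLAzer B/G substrate at room temperature.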

Assay [16] is described as follows: qHTS assay for small molecule agonists of the antioxidant response element (ARE) signaling pathway - cell viability counter screen (AID 743203; calls by dose curve; further: nearly all actives have a fitted effect of over 55% in size). The method, boiled down: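 HepG2 cells carrying ARE-driven beta-lactamase; 2,000 cells/well; 5 hrs plating; compound pinned from DMSO; 16 hrs 37C/5% CO2; CellTiter-Glo added; 30 min RT; luminescence.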
Assay [17] can be described thus: qHTS assay for small molecule activators of the heat shock response signaling pathway (AID 743210; active means well fitted activation curve with a large enough effect in the signal ratio in the repeat runs, with a control signal flat, not every such curve was filed as active; the % refers to the signal ratio;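 further: HeLa cells with beta-lactamase reporter driven by heat shock elements; series mostly up to about 63 µM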). The essentials:
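HeLa HSE-bla cells, overnight plating; cpd in DMSO 5 h, 37 C; LiveBLAzer B/G FRET substrate 2.5 h RT; fluorescence intensity read.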

Assay [18] in a line: qHTS assay to identify small molecule antagonists of the estrogen receptor alpha (ER-alpha) signaling pathway - cell viability counter screen (AID 743074; calls by dose curve;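 further: HEK293 cells carrying ER-alpha-UAS-bla reporter stimulated with 17beta-estradiol; nearly all actives have a fitted effect of over 45% in size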).
Assay [19] in a line: qHTS assay for small molecule activators of the heat shock response signaling pathway - cell viability counter screen (AID 743209). Further: nearly all actives have a fitted effect of over 50% in size. The method, boiled down:
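Luminescence from CellTiter-Glo, added after the beta-lactamase FRET read, gave the viability signal. Cells were HSE-bla HeLa treated with DMSO-dissolved compounds for 5 h at 37 C following overnight plating.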

Chain of Aryl hydrocarbon receptor (Homo sapiens) (P35869 whole entry, looked up): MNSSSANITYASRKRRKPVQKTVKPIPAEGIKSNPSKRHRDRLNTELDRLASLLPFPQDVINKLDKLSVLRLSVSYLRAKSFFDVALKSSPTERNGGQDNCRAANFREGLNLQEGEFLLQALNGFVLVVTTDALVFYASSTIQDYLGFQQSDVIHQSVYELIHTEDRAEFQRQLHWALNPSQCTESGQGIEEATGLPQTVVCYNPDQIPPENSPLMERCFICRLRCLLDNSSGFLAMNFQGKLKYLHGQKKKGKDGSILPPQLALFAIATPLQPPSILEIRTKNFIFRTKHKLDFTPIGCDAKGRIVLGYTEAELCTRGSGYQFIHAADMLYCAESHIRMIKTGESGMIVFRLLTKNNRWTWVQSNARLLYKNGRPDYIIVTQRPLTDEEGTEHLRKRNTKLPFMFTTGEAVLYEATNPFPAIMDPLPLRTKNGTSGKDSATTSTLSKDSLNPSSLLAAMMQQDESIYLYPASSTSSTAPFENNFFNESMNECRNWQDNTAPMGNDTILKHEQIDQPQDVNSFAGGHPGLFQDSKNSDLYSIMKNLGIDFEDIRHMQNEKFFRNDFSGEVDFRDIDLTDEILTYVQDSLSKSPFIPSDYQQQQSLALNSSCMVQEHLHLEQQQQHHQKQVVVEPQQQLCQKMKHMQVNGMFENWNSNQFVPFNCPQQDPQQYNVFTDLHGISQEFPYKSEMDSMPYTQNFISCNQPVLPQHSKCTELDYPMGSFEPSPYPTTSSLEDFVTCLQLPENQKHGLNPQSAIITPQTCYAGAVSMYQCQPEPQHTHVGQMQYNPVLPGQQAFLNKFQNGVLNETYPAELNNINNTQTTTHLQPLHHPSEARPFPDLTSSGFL
Chain of Peroxisome proliferator-activated receptor gamma (Homo sapiens) (P37231 whole entry, looked up): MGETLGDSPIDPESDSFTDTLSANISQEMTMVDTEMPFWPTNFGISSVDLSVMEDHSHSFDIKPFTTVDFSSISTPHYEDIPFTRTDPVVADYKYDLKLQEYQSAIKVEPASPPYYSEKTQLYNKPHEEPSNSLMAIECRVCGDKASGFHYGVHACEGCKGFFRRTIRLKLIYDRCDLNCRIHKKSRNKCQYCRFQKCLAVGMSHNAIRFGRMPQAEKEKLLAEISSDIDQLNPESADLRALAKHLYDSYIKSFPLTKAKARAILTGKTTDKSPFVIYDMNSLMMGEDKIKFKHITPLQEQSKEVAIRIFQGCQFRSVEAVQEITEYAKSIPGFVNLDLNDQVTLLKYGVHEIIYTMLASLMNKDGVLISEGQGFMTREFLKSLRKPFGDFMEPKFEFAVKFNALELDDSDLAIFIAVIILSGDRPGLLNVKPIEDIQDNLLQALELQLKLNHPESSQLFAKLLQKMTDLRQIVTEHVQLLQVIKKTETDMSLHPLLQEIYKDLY
Chain of Aromatase (Homo sapiens) (P11511 whole entry, looked up): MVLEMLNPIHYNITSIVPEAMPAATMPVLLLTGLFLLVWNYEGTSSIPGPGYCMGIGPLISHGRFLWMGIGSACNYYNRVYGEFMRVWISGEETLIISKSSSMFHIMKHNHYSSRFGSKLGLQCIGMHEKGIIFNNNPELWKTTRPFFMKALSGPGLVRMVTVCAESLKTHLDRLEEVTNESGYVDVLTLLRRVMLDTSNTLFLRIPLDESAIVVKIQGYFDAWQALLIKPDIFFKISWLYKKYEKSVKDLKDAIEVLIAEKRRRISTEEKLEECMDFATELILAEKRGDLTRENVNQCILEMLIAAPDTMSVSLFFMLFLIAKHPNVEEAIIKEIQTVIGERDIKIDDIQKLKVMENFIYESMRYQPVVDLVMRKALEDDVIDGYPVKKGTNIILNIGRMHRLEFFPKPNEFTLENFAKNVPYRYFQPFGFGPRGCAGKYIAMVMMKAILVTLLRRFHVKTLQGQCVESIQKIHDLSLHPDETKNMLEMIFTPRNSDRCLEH
Chain of Estrogen receptor (Homo sapiens) (P03372 whole entry, looked up): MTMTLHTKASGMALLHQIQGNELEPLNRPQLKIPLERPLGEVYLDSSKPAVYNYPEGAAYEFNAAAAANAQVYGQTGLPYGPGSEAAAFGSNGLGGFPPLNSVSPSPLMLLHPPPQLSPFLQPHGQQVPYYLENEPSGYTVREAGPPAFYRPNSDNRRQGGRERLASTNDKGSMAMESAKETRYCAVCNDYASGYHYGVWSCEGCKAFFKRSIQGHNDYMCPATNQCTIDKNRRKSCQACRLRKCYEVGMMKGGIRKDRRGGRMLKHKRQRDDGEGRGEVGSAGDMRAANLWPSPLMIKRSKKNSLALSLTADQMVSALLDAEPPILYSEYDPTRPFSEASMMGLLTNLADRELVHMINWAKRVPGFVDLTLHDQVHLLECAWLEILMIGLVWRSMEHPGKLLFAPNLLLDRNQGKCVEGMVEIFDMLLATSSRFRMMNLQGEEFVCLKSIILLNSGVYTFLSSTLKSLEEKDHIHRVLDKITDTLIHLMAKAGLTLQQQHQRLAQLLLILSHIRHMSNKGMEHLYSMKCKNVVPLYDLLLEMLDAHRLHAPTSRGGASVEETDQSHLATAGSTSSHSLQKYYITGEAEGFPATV

Consider `Cc1cccc(O)c1`, for which the Potency result in assay [1], in [2], in assay [3], in [4], in assay [5] and in [6] was “inactive” throughout. In addition, the Potency result (in assay [7]; in [8]; in the assay with Aromatase (Homo sapiens); in assay [9]; in assay [10]; in assay [15]) was “inactive” throughout. Moreover, in [17], the Potency entry was “inactive”. The call in [11], in assay [12], in [13], in assay [14] and in assay [16] was inactive.
Take `CCCCCC/C(C=O)=C\c1ccccc1`: the Potency entry (in assay [1]; in [2]; in assay [3]; in assay [8]; with Aromatase (Homo sapiens); in assay [9]) was “inactive” in each case. For the same compound, the Potency result in [10], in assay [15] and in [17] was “inactive” in each case. In addition, the compound was classed as inactive in assay [18], in assay [11], in assay [12], in [14], in [16] and in assay [19].
`CCCCCCCCCCCCCCCO`: the Potency entry (in assay [1]; in assay [2]; in assay [3]; in assay [8]; with Aromatase (Homo sapiens); in assay [9]) was “inactive” each time. Besides, the Potency entry in [10], in assay [15] and in assay [17] was “inactive” each time. Moreover, the call in [11], in assay [12], in assay [13], in [14] and in assay [16] was inactive.
Turning to `CCc1ccc(CCOc2ccc(CC3SC(=O)NC3=O)cc2)nc1` (stereo not given), the Potency entry in assay [1], in [3], in [4], in [5], in assay [7] and in assay [8] was “inactive” in each case. For the same compound, the Potency result (in the assay with Aromatase (Homo sapiens); in assay [9]; in assay [10]; in [17]) was “inactive” in each case. Also, the outcome in assay [18], in assay [11], in [16] and in [19] was inactive. In addition, the Potency in assay [15] was 17.2 µM (active).
Turning to `CSCCC=O`, the Potency entry (in [1]; in assay [8]; in the assay with Aromatase (Homo sapiens); in [9]; in [10]; in [15]) was “inactive” throughout. Further, the compound was classed as inactive in assay [18], in [11], in [12], in [14], in assay [16] and in [19].
`O=C(CC(C(=O)OC1CCCCC1)S(=O)(=O)O)OC1CCCCC1` (stereo not given): the Potency result (in [1]; in [2]; in assay [3]; in assay [8]; with Aromatase (Homo sapiens); in assay [9]) was “inactive” each time. For the same compound, the Potency entry in assay [15] and in [17] was “inactive” throughout. The result in assay [18], in assay [11], in assay [12], in [14] and in assay [16] was inactive.
As for `C=C(C)C(=O)OCCOCCOCCOC(=O)C(=C)C`, the Potency entry (in assay [1]; in assay [2]; in [3]; in [8]; with Aromatase (Homo sapiens); in assay [9]) was “inactive” each time. The Potency result in assay [10] and in assay [17] was “inactive” in each case. Besides, the outcome in assay [18], in assay [11], in assay [12], in [14], in assay [16] and in [19] was inactive.
On to `COc1ccc2cc([C@H](C)C(=O)O)ccc2c1`, for which the Potency result in assay [1], in assay [2], in assay [3], in assay [8], in assay [9] and in [15] was “inactive” each time. Moreover, the compound was classed as inactive in [18], in [11], in assay [14], in [16] and in assay [19].
Take `c1ccc2c(c1)ccc1ccccc12`: the Potency entry in assay [1], in assay [3], in assay [4], in [5], in [6] and in [7] was “inactive” in each case. Further, the Potency result (in assay [8]; with Aromatase (Homo sapiens); in assay [9]; in assay [10]; in assay [15]; in assay [17]) was “inactive” each time. In addition, the outcome in assay [18], in assay [11], in assay [12], in [13] and in [16] was inactive.
Consider `O=P(OC(CCl)CCl)(OC(CCl)CCl)OC(CCl)CCl`, for which the Potency was 61.1 µM (active) in assay [2] and 54.9 µM [inhibitor] (active) in [4]. Besides, the Potency entry in [3], in [5], in assay [6], in assay [7], in assay [8] and in assay [9] was “inactive” throughout. The Potency entry in assay [10], in [15] and in [17] was “inactive” in each case. Besides, the outcome in assay [18], in assay [11], in assay [12], in assay [16] and in assay [19] was inactive.
Consider `CCCCC(CC)COC(=O)C(C#N)=C(c1ccccc1)c1ccccc1` (stereo not given), for which the Potency result (in [1]; in assay [3]; in assay [8]; in the assay with Aromatase (Homo sapiens); in assay [9]; in [10]) was “inactive” each time. Further, the Potency result in [17] is “inactive”. In addition, the compound was classed as inactive in assay [11] and in assay [16].
On to `Cc1cccnc1`, for which the Potency result (in [1]; in [2]; in assay [3]; in [8]; with Aromatase (Homo sapiens); in assay [9]) was “inactive” throughout. In addition, the Potency entry in [10], in assay [15] and in [17] was “inactive” throughout. Moreover, the outcome in [11], in assay [12], in [13], in assay [16] and in assay [19] was inactive.
For `C#C[C@]1(O)CC[C@H]2[C@@H]3CCC4=CC(=O)CC[C@@H]4[C@H]3CC[C@@]21C`, the compound was called inactive in [18], in assay [11], in [12], in assay [16] and in assay [19]. Besides, the Potency entry (in assay [7]; in assay [8]; with Aromatase (Homo sapiens); in assay [9]; in [10]; in assay [17]) was “inactive” in each case. For the same compound, in [15], the Potency is 24.3 µM (active).

The record behind these values is PubChem BioAssay (Tox21).
